Source: PubChem BioAssay (NCATS)
Results filed as inconclusive are left out. Entries that show only a call come without a potency. The source made the active and inactive calls. The call rests on the fitted dose curve; in most records, active means well fitted inhibition curve with a large enough effect; inconclusive means small, poorly fitted or top-dose-only effect; inactive means no such curve, though single readings can be large or run the other way.

tested on: Zika virus NS2B-NS3 protease (unlinked complex); assay: Primary screen GU Rhodamine qHTS for Zika virus inhibitors: Unlinked NS2B-NS3 protease assay (AID 1347159); conditions: Recombinant ZIKV NS2B-NS3 protease, Rhodamine110 substrate fluorescence; series mostly up to 107 µM; further: nearly all actives have a fitted effect of over 60% in size
Method in brief: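 Percent inhibition derives from the 15-min fluorescence change (ex 480, em 540 nm), normalized to no-enzyme and no-inhibitor wells. Reactions contained 25 nM NS2B-NS3 complex and 1.5 microM substrate in 10 mM Tris-HCl pH 8.0.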

Row | Compound | Potency
1 | CCNC(=O)C1OC(n2cnc3c(N)nc(NCCc4ccc(CCC(=O)O)cc4)nc32)C(O)C1O (centres undefined) | inactive
2 | CC(=O)NCC(=O)N1C2CCC1c1cc(Nc3ncc(C(F)(F)F)c(NC4CCC4)n3)ccc12 (centres undefined) | inactive
3 | CCNC(=O)Nc1ccc(-c2nc3c(c(N4CCOC[C@@H]4C)n2)CCN(c2ncccn2)C3)cc1 | inactive
4 | C[C@@H]1C(=O)OC[C@H]2C(C(=O)O)=C[C@@H]3CC(C)(C)C[C@]312 | inactive
5 | Cc1ccc([N+](=O)[O-])cc1S(=O)(=O)N(C)/N=C/c1cnc2ccc(Br)cn12 | inactive
6 | O=C(NCc1ccccn1)Nc1nnc(-c2ccco2)o1 | inactive
7 | Cc1ccc(NC(=O)c2ccc(CN3CC[C@H](N(C)C)C3)c(C(F)(F)F)c2)cc1Nc1nccc(-c2cncnc2)n1 | inactive
8 | C/C1=C\CC[C@H](C)CCO[C@@H]2O[C@H](CO[C@@H]3OC[C@](O)(COC1=O)[C@H]3O)[C@@H](O)[C@H](O)[C@H]2O | inactive
9 | CCn1c(=O)c(-c2ccn[nH]2)cc2c(C)nc(N)nc21 | inactive
10 | CCCCNc1ccc(-c2ccc(CN3CCOCC3)cn2)c(NC2CCC(O)CC2)c1 (centres undefined) | inactive
11 | CCOC(=O)CCN(C(=O)c1ccc2c(c1)nc(CNc1ccc(C(=N)N)cc1)n2C)c1ccccn1 | inactive
12 | COC1=CC(=O)CC(C)C12Oc1cc(OC)cc(O)c1C2=O (centres undefined) | inactive
13 | COc1ccc(CCO[C@@H]2O[C@H](CO[C@@H]3OC[C@H](O)[C@H](O)[C@H]3O)[C@@H](O)[C@H](O)[C@H]2O)cc1 | inactive
14 | COC(=O)C[C@H]1C(C)(C)[C@H](OC(=O)C(C)C)[C@@]2(O)C(=O)[C@]1(C)C1CC[C@]3(C)C(CC(=O)O[C@H]3c3ccoc3)[C@]13O[C@@H]32 (some centres undefined) | inactive
